Bioassay records (PubChem)
HT1080NT lethal: qHTS for induction of synthetic lethality in tumor cells producing 2HG: qHTS for the HT-1080-NT fibrosarcoma cell line | hit rate 1.6% among 360,000 | HT-1080-NT fibrosarcoma viability, CellTiter-Glo ATP luminescence, 48 h | Potency, µM (titrated, usually from 46.1 µM), for the others: at the top dose activity, negative = less viability, usual class: cytotoxic;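 also: NT is the 2HG producing partner of a matched IDH1 knockdown line; 0% = DMSO-treated cells and -100% = media-only wells without cells; nearly all actives have a fitted effect of over 55% in size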
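Viability of the 2HG-overproducing fibrosarcoma line after 48 hours of compound exposure at 37 degrees C was determined by luminescence with CellTiter-Glo, and concentration-effect curves were then fitted and categorized.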
KB-3-1 cytotox: qHTS assay for MDR1-selective chemotherapeutics: Primary screen using the parental adenocarcinoma cell KB-3-1. KB-3-1 viability, CellTiter-Glo ATP luminescence, 72 h. Potency, µM (top dose mostly 46.1 µM), most hits filed as cytotoxic. hit rate 1.4% among 400,000. AID 1347075, 2019; also: % is scaled to controls: 0 for no effect and ±100 for the full control effect; nearly all actives have a fitted effect of over 60% in size
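Cytotoxicity measured as CellTiter-Glo luminescence after 72 h at 37 C. Compound titrations were pinned onto drug-naive KB-3-1 parental adenocarcinoma cells grown in DMEM with 10% FBS, and normalized data fitted to concentration-response curves.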
HT1080 IDH1KD tx: qHTS for induction of synthetic lethality in tumor cells producing 2HG: qHTS for the HT-1080-IDH1KD cell line | HT-1080 IDH1 knockdown viability, ATP luminescence, 48 h | Potency, µM (top dose mostly 46.1 µM), for the others: at the top dose activity, negative = toxicity, most hits filed as cytotoxic | hit rate 2% among 360,000 | AID 686971, 2013;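 also: 0% = DMSO wells and -100% = cell-free medium wells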
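IDH1KD HT-1080 cells, 750/well, RPMI + 5% FBS; compound pinned after 2 h settling; 48 h, 37 °C; CellTiter-Glo luminescence; % activity normalised to DMSO and no-cell wells; curves fitted, classed by r2 and efficacy.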
MCF10A rerep: A quantitative high throughput screen for small molecules that induce DNA re-replication in MCF 10a normal breast cells; Potency, µM (series often up to 46.1 µM), inactives show at the highest dose activity, positive = re-replication, usual class: activators; MCF 10A DNA re-replication, Hoechst nuclear intensity, 48 h; AID 624296, 2012; hit rate 2.9% among 350,000; also: % of control where 0% means no effect; nearly all actives have a fitted effect of over 50% in size
KB-V1 MDR tox: qHTS assay for MDR1-selective chemotherapeutics: Primary screen using the drug-selected MDR subline cells KB-V1 | KB-V1 MDR cells viability, CellTiter-Glo, 72 h | Potency, µM (doses to about 46.1 µM), usual class: cytotoxic | hit rate 3.4% among 400,000; also: % is scaled to controls: 0 for no effect and ±100 for the full control effect; nearly all actives have a fitted effect of over 60% in size
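Compound-treated KB-V1 multidrug-resistant cells, 72 h, 37 degrees C; viability by CellTiter-Glo. Fitted qHTS curves give the values.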
SW480 rereplic: A quantitative high throughput screen for small molecules that induce DNA re-replication in SW480 colon adenocarcinoma cells. SW480 DNA re-replication, Hoechst DNA content imaging, 48 h. Potency, µM (top dose mostly 46.1 µM), without a hit: at the top dose re-replication activation, actives largely listed as activators. hit rate 1.8% among 340,000; also: % of control where 0% means no effect; nearly all actives have a fitted effect of over 55% in size
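Image-based DNA-content assay: after two days of treatment, nuclei were labelled with the DNA dye Hoechst and imaged, and hits were compounds raising the count of nuclei showing high fluorescence intensity.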
Starred values were filed as active, the others as inactive; i = inactive; ? = inconclusive; nt = no result given; [ ] = dose if it differs, or a comment. Rows were chosen to be rich in hits. Some 7.9% of all compounds tested hit in one or more screens of this group. Calls follow the shape of the dose curve; as a rule, active = well fitted curve in the direction sought with a large enough effect; inconclusive = small, poorly fitted or top-dose-only effect, or another doubt; inactive = no such curve, though single readings can be large; an effect the other way counts as inactive or inconclusive. Potency is read from the fitted curve at half-maximal effect.

SMILES | HT1080NT lethal | KB-3-1 cytotox | HT1080 IDH1KD tx | MCF10A rerep | KB-V1 MDR tox | SW480 rereplic
COC(=O)C1CCN(C(=O)Cn2nnc(-c3ccccc3)n2)CC1 | -4% | i | -2% | 4% | ? | -12%
COc1ccc(-c2c[n+]3c(n2-c2ccccc2)SCC3)cc1 | -23% | 4.1µM* | ? | -3% | i | -4%
CCOc1ccc(Cl)cc1-c1cc(C(=O)NC2CCCCC2)[nH]n1 | ? | i | 0% | nt | i | nt
N#Cc1c2ccc(OCC(N)=O)cc2n2ccccc12 | ? | ? | -16% | 22% | i | 10%
CC(C)(C)S(=O)N1Cc2cc(C(=O)NCc3ccc(Oc4ccccc4)cc3)nc(-c3cccc(-c4cc5ccccc5o4)c3)c2[C@H]1CCO (some centres undefined) | 18µM* | ? | 18µM* | nt | i | nt
CCOC(=O)CN1C(=O)SC(Nc2ccc(C)cc2)C1=O (centres undefined) | 7% | i | 4% | -40% | i | -89%
CCCCOc1cccc(-c2cc(C(=O)NNC(=S)NCC)c3ccccc3n2)c1 | ? | i | ? | -3% | 21µM* | 5%
CCOC(=O)/C(C#N)=C1/C=CN(c2ccccc2)C=N1 | 19% | i | 21% | 9% | i | -3%
CCOC(=O)c1c(-c2ccc(C)o2)csc1NC(=O)CN1CCCCC1 | ? | i | ? | 23µM* | ? | 1%
Cc1ccc2oc(=O)c3cnn(CC(=O)NC4CCCCC4C)c3c2c1 (centres undefined) | -1% | i | -13% | ? | i | ?
CCN1C(=O)C(CC(=O)Nc2ccc(F)cc2)N(CCc2ccc(OC)cc2)C1=S (centres undefined) | -7% | i | -25% | 1% | i | 5%
Cc1nonc1C(=O)N/N=C/c1ccc(O)cc1O | ? | ? | 2.1µM* | ? | ? | ?
Cc1sc2nc(CN3CCCC3)nc(N3CCN(S(=O)(=O)c4cccs4)CC3)c2c1C | ? | ? | 16µM* | 9% | 18µM* | 7%
CCc1ccc(C(=O)/C=C/c2ccc([N+](=O)[O-])o2)cc1 | -29% | ? | -25% | 8.9µM* | ? | 9%[9.22 µM]
O=C(Nc1ccc(Cl)cn1)C1CCCN(c2ncnc3c2nc2n3CCCCC2)C1 (centres undefined) | 19% | i | 12% | 2% | ? | 26µM*
CC12CCC(C(=O)NCc3ccccc3)(OC1=O)C2(C)C (centres undefined) | 7% | i | 5% | 5% | i | -12%
Cc1ccccc1S(=O)(=O)NCC1CCCO1 (centres undefined) | 4% | i | 12% | -12% | i | 26µM*
CC(=O)Nc1ccc(-c2cn3cc(C)ccc3n2)cc1 | 1% | i | 7% | 2% | 16µM* | 2%
CCOC(=O)C(C)Oc1cccc2c(=O)n(CC(=O)Nc3ccc4c(c3)OCCO4)ccc12 (centres undefined) | -6% | i | 14% | 0% | i | -6%
O=C(Nc1cccc(-c2nc3ncccc3o2)c1)c1ccc(-c2cccc(Cl)c2Cl)o1 | nt | i | nt | nt | 6.5µM* | nt
N#CC(=C=[N-])C1=C(C#N)C(c2ccccc2F)C([n+]2ccccc2)C(O)(C2CC2)N1 (centres undefined) | -1% | ? | 8% | 7% | i | 6%
Cc1cc(-c2cc(-c3ccccc3)on2)nc(NCC2CC2)n1 | 12% | i | 5% | 18µM* | ? | 1%
CCc1cc2cc(C)ccc2nc1SCC(=O)Nc1cc(C)on1 | -1% | i | -21% | 14% | 9.2µM* | -4%
O=C(NCCCOc1cccc(CN2CCCCC2)c1)c1ccc(Cl)c(Cl)c1 | 21µM* | i | 23µM* | ? | i | 29µM*
O=C(CSc1nc2ccccc2c(=O)n1Cc1ccccc1)Nc1ccc(Br)cc1C(=O)O | -16% | i | -9% | 23µM* | i | 12%
SMILES | HT1080NT lethal | KB-3-1 cytotox | HT1080 IDH1KD tx | MCF10A rerep | KB-V1 MDR tox | SW480 rereplic
O=C(Nc1ccc(Cl)cc1)Nc1ccccc1NS(=O)(=O)c1cccs1 | ? | i | ? | 18µM* | i | -2%
CC(=O)N1CCc2c(sc3c2c(=O)n(CCc2ccccc2)c(=O)n3CC(=O)Nc2ccc(C)c(F)c2)C1 | nt | i | nt | nt | i | nt
Nc1nc(-c2ccccc2)c(-c2ccccc2)s1 | -2% | i | -16% | 4% | i | -1%
CC1CC(=O)Nc2ccccc2N1S(=O)(=O)c1ccc(Br)cc1 (centres undefined) | -1% | i | -4% | -1% | i | -7%
COC(=O)C/C(O)=C(/N=Nc1cccc(C(F)(F)F)c1)C(=O)OC | 1% | i | 1% | 5.8µM* | i | ?
CCC(NC(C)C)C(O)c1ccc(O)c(O)c1 (centres undefined) | -26% | i | -12% | -32% | i | 2%
COc1ccc(/C=N/NC(=O)C(=O)NCC2CCCO2)cc1 (centres undefined) | 11% | i | 1% | -1% | i | -23%
COc1ccc(N2CCN(c3ncnc4c3cnn4-c3ccc(C)cc3C)CC2)cc1 | 5% | i | 15% | 0% | 4.6µM* | -4%
COc1cccc(-c2cnc3c(NC(C)=O)cc(-c4ccc(C(=O)N5CCOCC5)cc4)cn23)c1 | ? | i | 21µM* | nt | i | nt
COc1ccc2nc(NCCCO)[nH]c2c1 | 14% | i | 10% | 2% | i | 0%
COc1ccc(-c2c(C(F)(F)F)[nH]n3c(=O)cc(-c4ccccc4)nc23)cc1 | 4% | i | ? | 2.6µM* | ? | 29µM*
CCn1c(CCC(=O)Nc2nc3c(s2)CCCC3)nc2cc(S(=O)(=O)N(C)C)ccc21 | -7% | i | -2% | 0% | 23µM* | -4%
Cc1nc(NC2=NCN(CCCN3CCOCC3)CN2)nc2c(C)cccc12 | -5% | 8.2µM* | -13% | ? | i | ?
COc1cc(Br)c(CN2C(=O)NC3(CCCCCC3)C2=O)cc1OC | 0% | i | -2% | 0% | 6.5µM* | 12%
COc1ccc2c(c1)c(/C=C/c1cc[n+](C)cc1)cn2C | 0% | 16µM* | -3% | -8% | ? | 0%
COc1ccc2[nH]c(C)cc(=O)c2c1 | 12% | i | 13% | -1% | i | -3%
